An excerpt weighted towards active compounds, which were near 0.9% of everything screened.
Mtb betalactam = beta-lactam sensitization of Mtb H37Rv; M. tuberculosis H37Rv growth with meropenem, percent inhibition; inhibition, % at 25 µM; hit rate 0.27% among 330,000; call rule not given here;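 also: growth measured after seven days incubation then overnight dye step; 0% = bacteria only wells and 100% = bacteria with antibiotic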
PfHsp40 yeast = compounds rescuing yeast from Plasmodium falciparum HSP40 toxicity; S. cerevisiae expressing PfHsp40, growth rescue, ATP luminescence; growth rescue, % at 12.5 µM; hit rate 0.68% among 340,000; in the data active = growth rescue above about 28%, passing the limit was not always enough;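 also: yeast W303a lacking pdr1 and pdr3 grown in galactose medium; growth measured after three days at 30 °C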
Sa ugtP lethal = compounds lethal to S. aureus RN4220 ugtP deletion mutant. OD600 growth, 16 h. growth inhibition, % (test concentration not listed). hit rate 0.54% among 330,000. AID 1259309; in the data active = growth inhibition above about 68%;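 also: plate controls were untreated wells for no effect and antibiotic for full effect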
BioA inh = BioA (M. tuberculosis) enzyme inhibition; hit rate 0.096% among 360,000; inhibition, % at 9.99 µM; AID 602481; purified M. tuberculosis BioA enzyme, plate reader; in the data active = inhibition above about 40%
Sa RN4220 lethal = S. aureus RN4220 growth inhibition; OD600, 16 h; inhibition, % (test concentration not listed); hit rate 0.33% among 330,000; AID 1259311; in the data active = inhibition above about 85%;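 also: plate controls were untreated cells for no effect and reference antibiotic for full effect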
An asterisk follows results filed as active; u = inconclusive; x = no result given.

SMILES	Mtb betalactam	PfHsp40 yeast	Sa ugtP lethal	BioA inh	Sa RN4220 lethal
CCC(=O)Nc1c2c(nn1-c1ccc(C)cc1C)CSC2	9	48*	-3	-2	3
CN(C)c1cc(C(F)(F)F)nc(-c2ccccn2)n1	-2	-2	15	-2	6
CCC1=NN(C(=O)c2cccc(Br)c2)C(O)(c2ccc(Br)cc2)C1 (stereo not given)	84	91*	81	x	61
COC(=O)C(O)(c1ccc(NC(=S)NC(=O)c2ccc(Cl)cc2Cl)c(C)c1)C(F)(F)F (stereo not given)	-3	20	31	-2	27
Oc1ccc(Br)cc1-c1nc2cnccn2c1NC1CCCCC1	15	94*	-18	1	-10
Oc1c(C(c2ccccc2)N2CCOCC2)ccc2ccccc12 (stereo not given)	x	5	87*	-1	25
Clc1ccc(OCCSc2ncccn2)c2ccccc12	2	0	96*	-6	2
COc1ccc(C2C=CCN(C(=O)c3ccccc3)C(C)C(=O)N2Cc2ccc(F)cc2)cc1 (stereo not given)	x	x	6	x	8
CCCCCc1cc(OC)cc2c1C(=O)OC(C)(C)O2	x	72*	6	-5	3
COc1ccc(C(=O)NNC2=C(C(=O)C(F)(F)F)CCC2)cc1	5	1	97*	0	1
CSc1ccc(S(=O)(=O)NC2CCCCCC2)cc1	-6	67*	0	1	4
CCn1cc(C(=O)O)c(=O)c2cc(F)c(N3CCNCC3)cc21	100	16	x	-1	x
O=C(NCc1nc2ccccc2[nH]1)C1=CC(C2CC2)CC(OCCCCO)O1 (stereo not given)	x	x	-2	x	-2
O=C(Nc1nnc(-c2ccccc2)o1)c1nc2ccccc2s1	95	-1	98*	0	98*
COc1ccc(N=Nc2c(C)[nH]c3ccccc23)cc1	80	1	82*	0	-2
COc1cccc(NC(=O)CN2CCN(CC(=O)Nc3ccc(F)cc3)CC2)c1	-8	1	8	1	3
CSCc1cc(N(C)c2ccccc2)nc(-c2ccccn2)n1	87	111*	x	3	x
N#CC1=C(N)OC2=C(CN(Cc3ccccc3)CC2=Cc2cccnc2)C1c1cccnc1 (stereo not given)	x	x	1	x	5
CCOC(=O)c1sc(N)c(C(N)=O)c1C	-7	0	-2	-2	6
CC(=O)n1nc2nc(C)cc(C)c2c1N	-5	2	17	x	-1
Cc1ccc2c(c1C)-c1c(ccc(C)c1C)C(=O)C2=O	x	171*	x	x	x
Cc1cccc(N2CCN(C(=O)c3ccc(CS(=O)Cc4cccc(Cl)c4)o3)CC2)c1C (stereo not given)	2	7	90*	1	-1
CCCCCc1ccc(OCCC[n+]2ccccc2)c(CCCCC)c1	96	6	100*	x	99*
COC(=O)C1=C(c2ccc(OC)c(OC)c2)CC2CCC1N2C(=O)NCc1ccco1 (stereo not given)	x	x	-2	x	3
O=C(Oc1coc(CSc2ncccn2)cc1=O)c1cccs1	2	-1	2	x	2
SMILES	Mtb betalactam	PfHsp40 yeast	Sa ugtP lethal	BioA inh	Sa RN4220 lethal
CCOC(=O)N1CCN(C(=O)C2CCN(C(=O)c3ccccc3C)CC2)CC1	x	703*	x	-3	x
O=C(Sc1ccc(Cl)cc1)c1ccccn1	41	22	84*	x	-1
COC(=O)C1CC1C(NC(=O)OCc1ccccc1)c1ccccc1 (stereo not given)	x	x	5	x	3
CCN1C(=O)C2C(c3ccc(SC4CCCCC4)cc3)N3CCCC[C@@]3(C(=O)OC)C2C1=O (stereo not given in full)	x	x	7	x	6
COC(=O)C1=C(c2cccc(C#N)c2)CC2CCC1N2C(=O)N1CCOCC1 (stereo not given)	x	x	3	x	6
Cn1nc(-c2ccc(Cl)cc2)nc2c(=O)n(C)c(=O)nc1-2	u	x	100*	2	100*
COC(=O)C1=C(c2ccc(OC(F)(F)F)cc2)CC2CCC1N2C(=O)N1CCC(O)CC1 (stereo not given)	x	x	-3	x	6
CC1CC=CC2C1C(=O)N(Cc1ccccc1)C2c1ccc2ccccc2c1Br (stereo not given)	x	x	97*	x	88*
C(=N\Nc1nncc2ccccc12)/c1ccccn1	7	413*	x	1	x
COc1ccc(CN2C(=O)C(Cc3ccccc3)Nc3ncnc(N4CCOCC4)c32)cc1 (stereo not given)	-6	45*	-2	0	1
CN(C)CCCN(C(=O)COc1ccc(Cl)cc1)c1nc2cc3c(cc2s1)OCCO3	-5	1	91*	0	-1
CCOC(=O)/C(C#N)=C1/C=C(C)NC(c2ccccc2O)=N1	-6	-1	83*	2	81
O=C(c1cc2ccccc2o1)N(Cc1ccco1)Cc1cccs1	0	165*	17	0	4
O=S1(=O)CCOCC(CC2CCCCC2)N1Cc1ccccc1Br (stereo not given)	x	x	0	x	2
CCCCCCCCOC(=O)CCn1[nH]c(=O)c2ccccc2c1=O	-1	200*	1	-1	4
CC(C)N1CCN(c2ccc(OCC3CO[C@](Cn4cncn4)(c4ccc(Cl)cc4Cl)O3)cc2)CC1 (stereo not given in full)	x	x	12	x	1
COc1ccc(CCn2c(C)ccc2C)cc1OC	-5	x	x	x	x
COc1ccc(NC(=S)NC(=O)/C=C/c2cccs2)cc1	0	-1	84*	x	1
Cc1ccccc1CC1(CO)CCCN(C(=O)c2ccccc2Cl)C1 (stereo not given)	5	-1	-4	x	13
C=C(COC(=O)CCC(=O)O)CC1CC(O)[C@]2(C)OC3CC4OC5C[C@]6(C)O[C@]7(C)CCC8OC9C[C@]%10(C)OC%11C(C)=CC(=O)OC%11CC%10OC9CC(C)C8OC7CC6O[C@]5(C)CC=CC4OC3CC2O1 (stereo not given in full)	x	x	3	x	8
COc1cc2c(cc1OC)C(=O)N1C3c4cc(C)ccc4OCC3C(c3ccccc3)[C@]1(C)C(=O)N2 (stereo not given in full)	x	x	8	x	-2
C/C(=N\NC(=O)c1cc(-c2cccnc2)nc2ccccc12)c1ccc(O)cc1O	15	78*	x	-2	x
CC(C)(C)NC(=O)C(c1ccncc1)N(Cc1ccc(F)cc1)C(=O)c1ccc(-c2ccccc2)[nH]1 (stereo not given)	70	66*	1	x	4
COC(=O)C1=C(c2ccc(F)cc2OCc2ccccc2)CC2CCC1N2C(=O)NC(C)C (stereo not given)	x	x	-10	x	-1
Cc1ccc(Nc2c(-c3ccccc3O)nc3cnccn23)cc1	-2	58*	1	x	13
NC(=O)c1oc2ccccc2c1NC(=O)c1ccc([N+](=O)[O-])o1	100	1	100*	-1	100*
CCCC(=O)NC(c1ccc(N(C)C)cc1)c1ccc2cccnc2c1O (stereo not given)	8	410*	x	-1	x
FC(F)(F)c1ccc(-c2cccc3c2C2CC3CCN2)cc1 (stereo not given)	x	0	x	22	x
COc1ccc(NC(=O)Nc2cccc3c2OC(CN(C)C(=O)NC(C)C)C(C)CN(C(C)CO)C3=O)cc1 (stereo not given)	x	x	3	x	4
